Data on 9 compounds can be found in PubChem BioAssay (NCI).

Some test systems named below: SR leukemia; RPMI-8226 leukemia; OVCAR-5 ovarian; OVCAR-4 ovarian; SK-OV-3 ovarian; IGROV1 ovarian; OVCAR-3 ovarian; HS 578T breast; NCI/ADR-RES ovarian; T-47D breast; BT-549 breast; MDA-MB-435 melanoma; SW-620 colon; MCF7 breast; HCT-116 colon; HCC-2998 colon; KM12 colon; OVCAR-8 ovarian.
Holding throughout (experiment): NCI-60 one-dose screen, 48 h (100 = growth as untreated, 0 = no growth, -100 = all killed)
What all share (settings): 10 µM unless noted

Compounds without any hit were thinned out: in the full panel of roughly 83,000, 20% have a hit.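 48-hour exposure, single concentration, 96-well plates; percent growth endpoint where 0 means no net growth. Active: below 10.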 A number with no mark means an inactive call. The source made the active and inactive calls.

In the case of `O=c1c(CNc2ccc(S(=O)(=O)Nc3ncccn3)cc2)coc2ccccc12`, the growth with SR leukemia is 100%; in the assay with RPMI-8226 leukemia it was 73.1%; in the assay on OVCAR-5 ovarian it was 96.3%; with OVCAR-4 ovarian, 104%; with SK-OV-3 ovarian, 98.7%; in the assay with IGROV1 ovarian, 95.2%. The growth with OVCAR-3 ovarian is 111%; in the assay with HS 578T breast, 102%; in the assay with NCI/ADR-RES ovarian it was 104%; in the assay with T-47D breast, 81.1%; in the assay with BT-549 breast it was 93.6%; in the assay on MDA-MB-435 melanoma, 119%. Moreover, the growth in the assay on SW-620 colon is 98.4%; in the assay on MCF7 breast, 86.1%; in the assay on HCT-116 colon it was 91.3%; in the assay with HCC-2998 colon it was 101%; in the assay with KM12 colon it was 115%.
With `COc1ccc2c(c1)C/C(=C\c1cc(-c3cc(OC)c(OC)c(OC)c3)n[nH]1)C2=O`, the growth in the assay with SR leukemia was 57.8%; in the assay on RPMI-8226 leukemia it was 52.8%; in the assay with OVCAR-5 ovarian, 97.5%; in the assay with OVCAR-4 ovarian, 82.2%; in the assay on SK-OV-3 ovarian, 102%; with IGROV1 ovarian, 106%. Also, the growth is 93.6% in the assay with OVCAR-3 ovarian; 91.8% with HS 578T breast; 73.4% in the assay with T-47D breast; 85.2% with BT-549 breast; 91.5% with MDA-MB-435 melanoma; 91.1% in the assay with SW-620 colon. Besides, the growth in the assay on MCF7 breast was 56.3%; with HCT-116 colon, 81.9%; in the assay on HCC-2998 colon, 102%; with KM12 colon it was 85%.
Consider `c1ccc2[nH]c(-c3cc(-c4ccc5c(c4)OCO5)n[nH]3)nc2c1`, for which the growth with SR leukemia was 28%; in the assay on RPMI-8226 leukemia it was 7.45% (active); in the assay on OVCAR-5 ovarian it was 86.4%; in the assay on OVCAR-4 ovarian, 60.5%; in the assay with SK-OV-3 ovarian, 76.9%; in the assay with IGROV1 ovarian, 56.6%. The growth with OVCAR-3 ovarian is 40.8%; in the assay with NCI/ADR-RES ovarian, 59.6%; in the assay with T-47D breast, 40%; in the assay with BT-549 breast, 34.5%; in the assay on MDA-MB-435 melanoma, 58%; in the assay with SW-620 colon it was 61.3%. Further, the growth in the assay with MCF7 breast is 59.2%; with HCT-116 colon, 51.7%; with HCC-2998 colon, 81.2%; with KM12 colon, 28.2%.
Take `Fc1ccc2nc(-c3cc(-c4ccc5c(c4)OCO5)n[nH]3)[nH]c2c1`: the growth was 10% in the assay on SR leukemia; 10.3% in the assay with RPMI-8226 leukemia; 84.3% in the assay with OVCAR-5 ovarian; 57.2% in the assay on OVCAR-4 ovarian; 5.87% (active) in the assay on OVCAR-3 ovarian; 78.2% in the assay with HS 578T breast. Moreover, the growth in the assay on NCI/ADR-RES ovarian is 42.4%; with T-47D breast, 50.4%; with BT-549 breast it was 27.5%; in the assay on MDA-MB-435 melanoma, 46.4%; in the assay with SW-620 colon it was 37.2%; with MCF7 breast it was 59.3%. The growth with HCT-116 colon is 49.6%; with HCC-2998 colon, 71.9%; in the assay with KM12 colon it was 16.1%.
For the compound `N#CC1=C(N)Oc2c(c(N)nn2-c2ccccc2)C1c1ccc(Cl)cc1` (stereo not given), the growth is 95.8% with SR leukemia; 95.4% in the assay on OVCAR-8 ovarian; 102% in the assay with OVCAR-5 ovarian; 105% in the assay with OVCAR-4 ovarian; 81.7% in the assay on SK-OV-3 ovarian; 84.5% in the assay on IGROV1 ovarian. Further, the growth with OVCAR-3 ovarian is 109%; with HS 578T breast, 97%; with NCI/ADR-RES ovarian, 101%; in the assay with T-47D breast, 86.7%; in the assay on BT-549 breast it was 81.5%; in the assay with MDA-MB-435 melanoma, 105%. The growth in the assay with SW-620 colon was 98.1%; with MCF7 breast it was 98.7%; in the assay with HCT-116 colon, 96.2%; in the assay with HCC-2998 colon, 113%; in the assay on KM12 colon, 104%.
As to `COc1ccc2nc(-c3c(-c4ccccc4)nc4ncccn34)[nH]c2c1`, the growth with SR leukemia was 90.3%; with RPMI-8226 leukemia, 88%; in the assay with OVCAR-5 ovarian it was 97.9%; with OVCAR-4 ovarian it was 93.2%; in the assay on SK-OV-3 ovarian, 109%; in the assay with IGROV1 ovarian it was 111%. Further, the growth with OVCAR-3 ovarian is 108%; in the assay with NCI/ADR-RES ovarian, 108%; with T-47D breast it was 82.1%; with BT-549 breast, 110%; in the assay with MDA-MB-435 melanoma, 104%; in the assay on SW-620 colon, 108%. The growth with MCF7 breast is 96.6%; in the assay with HCT-116 colon, 97.1%; with HCC-2998 colon it was 101%; in the assay on KM12 colon, 111%.
`COc1cccc(NC(=O)c2sc3nc4c(cc3c2N)C(=O)CCC4)c1`: the growth in the assay on SR leukemia is 3.01% (active); in the assay on RPMI-8226 leukemia, 0.464% (active); in the assay on OVCAR-5 ovarian, 50%; in the assay with OVCAR-4 ovarian, 58.9%; in the assay with SK-OV-3 ovarian, -2.7% (active); in the assay on IGROV1 ovarian, 49.2%. Moreover, the growth in the assay on OVCAR-3 ovarian is -2.17% (active); in the assay with NCI/ADR-RES ovarian, -31.2% (active); in the assay on T-47D breast it was 51.9%; in the assay on BT-549 breast, 29.9%; in the assay with MDA-MB-435 melanoma, -37.2% (active); with SW-620 colon it was 23.6%. For the same compound, the growth in the assay on MCF7 breast was 29.4%; with HCT-116 colon, 17.6%; in the assay on HCC-2998 colon, 19.9%; in the assay with KM12 colon, 16.6%.
In the case of `O=c1c2sc3ncc(Br)cc3c2ncn1-c1cccc(Cl)c1`, the growth in the assay with SR leukemia was 76.6%; in the assay with RPMI-8226 leukemia, 75.1%; with OVCAR-5 ovarian, 94.6%; in the assay on OVCAR-4 ovarian, -25.9% (active); with SK-OV-3 ovarian, 67.6%; with IGROV1 ovarian, 83.9%. For the same compound, the growth in the assay with NCI/ADR-RES ovarian is 80.8%; in the assay on T-47D breast, 61.9%; in the assay on BT-549 breast, 78.9%; in the assay with MDA-MB-435 melanoma it was 75.2%; in the assay on SW-620 colon, 58.8%; with MCF7 breast, 94.2%. Also, the growth is 27.4% with HCT-116 colon, 104% with HCC-2998 colon and 72.2% in the assay on KM12 colon.
With `O=C1NC(=Nc2ccc(S(=O)(=O)Nc3nccs3)cc2)S/C1=C\c1coc2ccccc2c1=O`, the growth was 88.9% in the assay on SR leukemia; 101% in the assay with RPMI-8226 leukemia; 121% in the assay on OVCAR-5 ovarian; 102% with OVCAR-4 ovarian; 91.5% in the assay with SK-OV-3 ovarian; 98.1% in the assay with IGROV1 ovarian. The growth was 117% in the assay on OVCAR-3 ovarian; 90.8% in the assay on HS 578T breast; 106% with NCI/ADR-RES ovarian; 97.1% with T-47D breast; 106% in the assay on BT-549 breast; 124% in the assay on MDA-MB-435 melanoma. The growth in the assay with SW-620 colon is 99.7%; in the assay on MCF7 breast, 88%; in the assay with HCT-116 colon it was 104%; with HCC-2998 colon, 99.1%; with KM12 colon it was 113%.
